In all, about 5,500 compounds went through this assay and about 2,000 (36%) were called active. Inconclusive results (about 18%) are left out. No stated cut-off is given here; in the data, active means normalized growth mostly below about 0.91 (no sharp cut-off); inconclusive means no clear call, values can overlap the other calls; inactive means mostly above about 0.92. Some of the results follow.
Assay: chemical genetic growth profiling, strain panel (AID 1159580);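 further: tested at 20 µM; growth read once vehicle control cultures reached saturation at 30 °C; 1 = growth at the plate median or of vehicle wells; lower values mean less growth of the strain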
Conditions: growth OD

Measured: normalized growth

O=C(O)CCCOc1ccc(Cl)cc1Cl
active: S. cerevisiae deletion strains, locus YLR113W, strain HOG1, active compounds read low 0.584 | S. cerevisiae deletion strains, locus YLR262C, strain YPT6 (second series), active compounds read low 0.792 | S. cerevisiae deletion strains, locus YMR231W, strain pep5, active compounds read low 0.92 | S. cerevisiae deletion strains, locus YNL183C, strain NPR1, active compounds read low 0.731 | S. cerevisiae deletion strains, locus YNL322C, strain KRE1 (second series), active compounds read low 0.882 | S. cerevisiae deletion strains, locus YOR231W, strain MKK1, active compounds read low 0.796 | S. cerevisiae deletion strains, locus YPL256C, strain CLN2, active compounds read low 0.756
inactive: S. cerevisiae deletion strains, locus YJR075W, strain HOC1, active compounds read low 0.999 | S. cerevisiae deletion strains, locus YKL009W, strain mrt4, active compounds read low 0.967 | S. cerevisiae deletion strains, locus YKL068W, active compounds read low 0.986 | S. cerevisiae deletion strains, locus YKL085W, strain MDH1 (second series), active compounds read low 0.984 | S. cerevisiae deletion strains, locus YKL085W, strain MDH1, active compounds read low 0.984 | S. cerevisiae deletion strains, locus YKL160W, strain elf1, active compounds read low 0.953 | S. cerevisiae deletion strains, locus YKL190W, strain CNB1, active compounds read low 0.982 | S. cerevisiae deletion strains, locus YKR001C, strain vps1, active compounds read low 0.996 | S. cerevisiae deletion strains, locus YKR026C, strain gcn3, active compounds read low 0.926 | S. cerevisiae deletion strains, locus YKR091W, strain srl3, active compounds read low 0.955 | S. cerevisiae deletion strains, locus YLL001W, strain dnm1, active compounds read low 0.94 | S. cerevisiae deletion strains, locus YLL026W, active compounds read low 0.945 | S. cerevisiae deletion strains, locus YLL041C, strain sdh2, active compounds read low 0.951 | S. cerevisiae deletion strains, locus YLR027C, strain aat2, active compounds read low 0.96 | S. cerevisiae deletion strains, locus YLR039C, strain RIC1, active compounds read low 0.965 | S. cerevisiae deletion strains, locus YLR058C, strain SHM2, active compounds read low 0.999 | S. cerevisiae deletion strains, locus YLR102C, strain apc9, active compounds read low 1.03 | S. cerevisiae deletion strains, locus YLR221C, strain rsa3, active compounds read low 0.949 | S. cerevisiae deletion strains, locus YLR258W, strain gsy2, active compounds read low 0.943 | S. cerevisiae deletion strains, locus YLR262C, strain YPT6, active compounds read low 0.976 | S. cerevisiae deletion strains, locus YLR268W, strain sec22, active compounds read low 1.02 | S. cerevisiae deletion strains, locus YLR320W, strain mms22, active compounds read low 0.955 | S. cerevisiae deletion strains, locus YLR330W, strain CHS5, active compounds read low 0.995 | S. cerevisiae deletion strains, locus YLR342W, strain FKS1 (second series), active compounds read low 0.997 | S. cerevisiae deletion strains, locus YLR342W, strain FKS1, active compounds read low 0.922 | S. cerevisiae deletion strains, locus YLR357W, strain rsc2, active compounds read low 0.888 | S. cerevisiae deletion strains, locus YLR370C, strain arc18, active compounds read low 0.936 | S. cerevisiae deletion strains, locus YLR371W, strain rom2, active compounds read low 1.01 | S. cerevisiae deletion strains, locus YLR384C, strain iki3, active compounds read low 0.945 | S. cerevisiae deletion strains, locus YLR418C, strain cdc73, active compounds read low 1.03 | S. cerevisiae deletion strains, locus YML016C, strain PPZ1, active compounds read low 0.999 | S. cerevisiae deletion strains, locus YML032C, strain rad52, active compounds read low 1.01 | S. cerevisiae deletion strains, locus YML120C, strain ndi1, active compounds read low 0.958 | S. cerevisiae deletion strains, locus YML124C, strain tub3, active compounds read low 1 | S. cerevisiae deletion strains, locus YMR058W, strain fet3, active compounds read low 0.947 | S. cerevisiae deletion strains, locus YMR078C, strain ctf18, active compounds read low 1.01 | S. cerevisiae deletion strains, locus YMR125W, strain sto1, active compounds read low 0.913 | S. cerevisiae deletion strains, locus YMR129W, active compounds read low 0.944 | S. cerevisiae deletion strains, locus YMR205C, strain PFK2, active compounds read low 0.955 | S. cerevisiae deletion strains, locus YMR223W, strain ubp8, active compounds read low 1.01 | S. cerevisiae deletion strains, locus YMR263W, strain SAP30, active compounds read low 0.989 | S. cerevisiae deletion strains, locus YMR307W, strain GAS1, active compounds read low 1 | S. cerevisiae deletion strains, locus YNL067W, strain RPL9B, active compounds read low 0.997 | S. cerevisiae deletion strains, locus YNL071W, strain lat1, active compounds read low 0.935 | S. cerevisiae deletion strains, locus YNL128W, strain TEP1, active compounds read low 1.01 | S. cerevisiae deletion strains, locus YNL153C, strain GIM3, active compounds read low 0.997 | S. cerevisiae deletion strains, locus YNL209W, strain ssb2, active compounds read low 0.971 | S. cerevisiae deletion strains, locus YNL233W, strain BNI4, active compounds read low 0.971 | S. cerevisiae deletion strains, locus YNL248C, strain rpa49, active compounds read low 0.941 | S. cerevisiae deletion strains, locus YNL250W, strain rad50, active compounds read low 1 | S. cerevisiae deletion strains, locus YNL271C, strain bni1, active compounds read low 0.996 | S. cerevisiae deletion strains, locus YNL298W, strain CLA4, active compounds read low 0.976 | S. cerevisiae deletion strains, locus YNL307C, strain MCK1, active compounds read low 1.01 | S. cerevisiae deletion strains, locus YNL322C, strain KRE1, active compounds read low 0.994 | S. cerevisiae deletion strains, locus YNR049C, strain mso1, active compounds read low 0.929 | S. cerevisiae deletion strains, locus YNR052C, strain pop2, active compounds read low 1.01 | S. cerevisiae deletion strains, locus YOL006C, strain TOP1, active compounds read low 1.04 | S. cerevisiae deletion strains, locus YOL012C, strain htz1 1.19 | S. cerevisiae deletion strains, locus YOL147C, strain pex11, active compounds read low 1.01 | S. cerevisiae deletion strains, locus YOR001W, strain rrp6, active compounds read low 0.953 | S. cerevisiae deletion strains, locus YOR061W, strain CKA2, active compounds read low 0.999 | S. cerevisiae deletion strains, locus YOR069W, strain VPS5, active compounds read low 1 | S. cerevisiae deletion strains, locus YOR070C, strain gyp1, active compounds read low 0.947 | S. cerevisiae deletion strains, locus YOR080W, strain dia2, active compounds read low 0.925 | S. cerevisiae deletion strains, locus YOR083W, strain WHI5, active compounds read low 0.956 | S. cerevisiae deletion strains, locus YOR106W, strain vam3, active compounds read low 0.942 | S. cerevisiae deletion strains, locus YOR136W, strain idh2, active compounds read low 1.02 | S. cerevisiae deletion strains, locus YOR144C, strain elg1, active compounds read low 1.02 | S. cerevisiae deletion strains, locus YOR184W, strain ser1, active compounds read low 1.03 | S. cerevisiae deletion strains, locus YOR265W, strain rbl2, active compounds read low 0.943 | S. cerevisiae deletion strains, locus YOR270C, strain vph1, active compounds read low 0.971 | S. cerevisiae deletion strains, locus YOR290C, strain snf2, active compounds read low 0.962 | S. cerevisiae deletion strains, locus YOR316C, strain cot1, active compounds read low 1.01 | S. cerevisiae deletion strains, locus YPL051W, strain arl3, active compounds read low 0.943 | S. cerevisiae deletion strains, locus YPL055C, strain LGE1, active compounds read low 1.01 | S. cerevisiae deletion strains, locus YPL078C, strain atp4, active compounds read low 0.93 | S. cerevisiae deletion strains, locus YPL106C, strain sse1, active compounds read low 1.03 | S. cerevisiae deletion strains, locus YPL240C, strain hsp82, active compounds read low 0.937 | S. cerevisiae deletion strains, locus YPL241C, strain CIN2, active compounds read low 1 | S. cerevisiae deletion strains, locus YPR119W, strain clb2, active compounds read low 1.01 | S. cerevisiae deletion strains, locus YPR141C, strain kar3, active compounds read low 1.01 | S. cerevisiae deletion strains, locus YPR163C, strain tif3, active compounds read low 1.02 | S. cerevisiae deletion strains, locus YPR167C, strain met16, active compounds read low 1.05 | S. cerevisiae deletion strains, strain wtn01, active compounds read low 1.01 | S. cerevisiae strains, strain wild type, active compounds read low 1

Reference: PubChem BioAssay AID1159580 (chemical genetic matrix, 2015)
